Bioassay records as filed in PubChem BioAssay.
HPGD block: blocks human HPGD enzyme activity. purified HPGD, NADH fluorescence kinetic, PGE2 substrate. Potency, µM, for inactives: at the highest dose activity change, negative = inhibition, actives largely listed as inhibitors. 150,000 tested, 4.3% active. AID 894; active = well fitted inhibition curve with a large enough effect, not every such curve was filed as active; inconclusive = small, poorly fitted or top-dose-only effect, or another doubt; inactive = no such curve, though single readings can be large or run the other way; note: % is set by controls: 0 for no effect and ±100 for the full control effect
Target sequence (P15428 whole entry, looked up): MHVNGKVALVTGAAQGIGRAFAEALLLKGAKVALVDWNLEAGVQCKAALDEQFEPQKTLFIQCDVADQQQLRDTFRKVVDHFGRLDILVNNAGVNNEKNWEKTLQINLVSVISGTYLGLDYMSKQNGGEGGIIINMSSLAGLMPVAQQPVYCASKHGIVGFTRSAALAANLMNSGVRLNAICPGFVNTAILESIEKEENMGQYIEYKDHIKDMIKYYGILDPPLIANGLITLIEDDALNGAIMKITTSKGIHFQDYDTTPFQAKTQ
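20 nM HPGD preincubated 15 min at room temperature with compound in 50 mM Tris-HCl pH 8, 0.01% Tween 20. Started with 1 mM NAD+ and 30 uM prostaglandin E2; NADH fluorescence (360/450 nm) read 5 times over 30-s intervals, last minus first.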
HTT ATP protect: protects HTT-Q103 PC12 cells, measured by ATP; PC12 HTT-Q103 induced, cytoprotection, ATP luminescence, 40 h; Potency, µM (doses to about 56.4 µM), for the others: cytoprotection (ATP increase), actives largely listed as activators; 230,000 tested, 0.14% active; AID 1471; note: % of control where 0% means no effect; nearly all actives have a fitted effect of over 45% in size
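Quantitative HTS on tebufenozide-induced (100 nM) PC12 cells expressing HTTQ103 exon 1–GFP; compounds tested as a concentration series; survival measured via cellular ATP.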
ALDH1A1 block: inhibitors of human aldehyde dehydrogenase 1A1; P00352; Purified ALDH1A1, NADH fluorescence, propionaldehyde substrate; Potency, µM (top dose mostly 75.3 µM), for inactives: at the highest dose activity, negative = inhibition, actives largely listed as inhibitors; 220,000 tested, 7.3% active; active = well fitted inhibition curve with a large enough effect, not every such curve was filed as active; inconclusive = small, poorly fitted or top-dose-only effect, or another doubt; inactive = no such curve, though single readings can be large or run the other way;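 note: plate controls were no enzyme wells and a reference inhibitor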
Target sequence (P00352 whole entry, looked up): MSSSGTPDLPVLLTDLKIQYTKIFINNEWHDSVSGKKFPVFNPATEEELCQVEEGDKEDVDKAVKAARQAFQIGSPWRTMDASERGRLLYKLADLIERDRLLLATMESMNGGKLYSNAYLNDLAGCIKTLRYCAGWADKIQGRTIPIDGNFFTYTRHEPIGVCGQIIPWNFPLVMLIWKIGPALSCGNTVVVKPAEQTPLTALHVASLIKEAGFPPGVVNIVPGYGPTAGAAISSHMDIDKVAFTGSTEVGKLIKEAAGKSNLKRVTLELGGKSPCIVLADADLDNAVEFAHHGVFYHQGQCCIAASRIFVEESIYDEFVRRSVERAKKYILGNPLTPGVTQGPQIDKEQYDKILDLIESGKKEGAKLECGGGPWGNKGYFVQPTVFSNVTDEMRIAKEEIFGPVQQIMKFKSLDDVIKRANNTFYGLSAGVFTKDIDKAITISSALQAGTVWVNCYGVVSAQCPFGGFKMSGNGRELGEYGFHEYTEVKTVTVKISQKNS
Lamin A splicing: modulators of lamin A splicing; Potency, µM (highest dose often 46.1 µM), without a hit: at the top dose ratio change, negative = inhibition, actives largely listed as inhibitors; AID 1487; HeLa LMNA splicing GFP/RFP minigene ratio, 48 h; 200,000 tested, 0.01% active; active = well fitted inhibition curve with a large enough effect in the signal ratio, with a control signal flat, not every such curve was filed as active; inconclusive = small, poorly fitted or top-dose-only effect, or effect the other way, or a change in a side signal; the % refers to the signal ratio; note: % is set by controls: 0 for no effect and ±100 for the full control effect
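S3 HeLa cells stably expressing lamin A-EGFP splicing minigene plus DsRed2, 600 cells/well, 48 h compound exposure at 37C. Laser-scanning cytometry; analysed as GFP (500-530 nm)/RFP (575-640 nm) total intensity ratio; 0.5% DMSO vehicle.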
HttQ103 aggreg: reduces HttQ103-GFP aggregates in PC12 cells; Potency, µM (top dose mostly 46.1 µM), without a hit: top-dose activity change, negative = inhibition, most hits filed as inhibitors; PC12 HttQ103-GFP aggregates, Acumen cytometry, 40 h; 220,000 tested, 1.1% active; note: % is set by controls: 0 for no effect and ±100 for the full control effect; nearly all actives have a fitted effect of over 60% in size
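Huntingtin Q103 exon 1–GFP aggregates in induced PC12 cells (100 nM tebufenozide) were quantified by cytometry from lysates, with compounds dosed in titration.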
Active calls of the source: *; ? = inconclusive; · = not tested or not shown; [ ] = dose if it differs, or a comment. Hits are enriched below; roughly 8.8% of the tested compounds scored in any of these assays. Unless noted, calls come from the whole dose curve; as a rule, active = well fitted curve in the direction sought with a large enough effect; inconclusive = small, poorly fitted or top-dose-only effect, or another doubt; inactive = no such curve, though single readings can be large; an effect the other way counts as inactive or inconclusive. Potency is the fitted concentration of half-maximal effect.

SMILES | HPGD block | HTT ATP protect | ALDH1A1 block | Lamin A splicing | HttQ103 aggreg
CCOc1ccccc1CNC(=O)c1cc2c(=O)n(Cc3cccnc3)ccc2nc1C | · | · | · | 6.3%[46 µM] | ·
Cc1c(C(=O)NCc2ccc(S(N)(=O)=O)cc2)oc2ccc(Cl)cc12 | · | -20.3% | -3.6% | -7.1%[46 µM] | 14.3%
COc1cccc(-c2ccc3ncnc(NCc4ccccc4)c3c2)c1 | · | -240.7% | ? | ? | ·
COc1cccc(-c2nnc3n2N=C(C(C)(C)C)CS3)c1 | -15.2% | 34.1% | 10.7% | ? | 2µM*
C=CCn1c(SCC(=O)NCCOC)nnc1-c1cc2c(s1)CCC(CC)C2 (configuration not stated) | 17.8µM* | -0.3%[1.9 µM] | ? | ? | -26.6%
Cc1cc(C)cc(NC(=O)c2sc3nc4n(c(=O)c3c2C)N=C(c2ccc(F)cc2)CS4)c1 | · | · | · | 2.8%[46 µM] | ·
COc1cc([N+](=O)[O-])ccc1NC(=O)N1CCN(c2cc(-c3noc(C)n3)ccc2C)CC1 | · | · | · | 5.9%[46 µM] | ·
COc1ccccc1-c1cn[nH]c(=S)n1 | 22.4µM* | -17.3%[0.074 µM] | 7.08µM* | 1.4% | 30.6%
CCCNC(=O)C1CCC(Cn2c(=O)c3sccc3n(CC(=O)NCc3ccccc3)c2=O)CC1 (configuration not stated) | · | · | · | -0.8%[46 µM] | ·
Oc1ccc2ccccc2c1/C=N/c1nccs1 | -25.1% | -2.8% | ? | -5.4% | 20.1%
N#Cc1c(Nc2ccc(F)cc2)sc(C(=O)c2ccc(F)cc2)c1N | ? | -11.2% | 22.4µM* | 5.9% | 6.9%
O=c1nc2ccccc2c(NS(=O)(=O)c2ccccc2)n1-c1ccccc1 | -21.3% | -7.7% | 0.891µM* | 17.1% | 12.3%
Cc1ccc(NC(=O)/C=C/c2ccco2)cc1F | · | · | · | -13.1%[46 µM] | ·
O=C(NC(=S)Nc1ccc2c(c1)OCCO2)c1ccccc1 | -15.6% | -54.0% | 22.4µM* | 12.5% | 17.6%
O=[N+]([O-])c1cc(S(=O)(=O)N2CCCC2)ccc1N/N=C1/CCCc2ccccc21 | -14.2% | -0.4%[10 µM] | 7.9% | 8.5% | -12.8%
COc1cc(/C=C2\S/C(=N/S(=O)(=O)c3ccc(C)cc3)NC2=O)c([N+](=O)[O-])cc1OC | 7.08µM* | 28.2%[10 µM] | ? | -0.9% | 19.5%
CCCCCn1ccc(=O)c2c(C(F)(F)F)nccc21 | -24.7% | 21.6%[10 µM] | -1.6% | ? | 11.2µM*
Cc1nc(-n2nc(C)c(Cc3ccccc3Cl)c2C)sc1C(=O)Nc1ccccc1F | · | · | · | 4.6%[46 µM] | ·
O=C(/C=C/c1ccccc1Cl)Nc1ccccc1 | · | 15.5%[10 µM] | · | · | -23.2%[9.22 µM]
Cc1cc(-c2csc(NC(=O)c3ccc(=O)n(C)n3)n2)c(C)n1CC1CCCO1 (configuration not stated) | -10.1% | -26.7%[10 µM] | 20µM* | -3.3% | 16.2%
O=C(CSc1nc2ccccc2o1)Nc1ccc(N2CCOCC2)c(Cl)c1 | -16.8% | -38.5%[0.074 µM] | ? | ? | ?
Cc1cc(NCc2ccncc2)ccc1Br | · | 14.3%[10 µM] | 22.4µM* | · | 14.9%[9.22 µM]
NNC(=O)CCCCCCCCCCOCCCCO | · | 14.2%[10 µM] | · | · | 3.4%[9.22 µM]
CC(=O)Nc1ccc(N2CCCCC2)c(C(=O)Nc2cccc(C)c2)c1 | -8.7% | 1.0% | 11.2µM* | -1.7% | 13.3%
Cc1cc(C)n2c(SC/C(O)=C(\C#N)c3nc4ccccc4[nH]3)nnc2n1 | ? | 12.0% | 17.8µM* | -2.5% | -10.9%
SMILES | HPGD block | HTT ATP protect | ALDH1A1 block | Lamin A splicing | HttQ103 aggreg
CC1=NN(c2ccc(S(=O)(=O)O)cc2Cl)C(=O)C1 | · | 14.8%[10 µM] | 11.2µM* | 3.3%[46 µM] | -13.8%[9.22 µM]
Cc1noc(C)c1C(=O)N1CCC[C@@]2(CCN(c3ncccn3)C2)C1 | -17.2% | -15.9% | 6.9% | · | ·
CCOc1ccccc1NC=C1C(=O)OC2(CCCCC2)OC1=O | -4.4% | -2.1% | 0.708µM* | -6.6% | 10.5%
Cc1ccc(OCc2nnc(SCc3cc(=O)[nH]c4ccccc34)n2-c2ccccc2)cc1 | 11.2µM* | -14.9%[10 µM] | 7.8% | 1.3% | ?
CCC(C)NS(=O)(=O)c1ccc(OCC(=O)Nc2ccc3c(c2)OCO3)cc1 (configuration not stated) | -14.9% | -8.7% | 1.26µM* | 0.7% | 8.7%[9.22 µM]
O=C(NNC(=S)Nc1ccc(F)c(Cl)c1)c1ccccc1Br | · | 13.2%[10 µM] | 12.6µM* | ? | ?
CC[C@]1(O)C[C@@H]2CN(CCc3c([nH]c4ccccc34)[C@@](C(=O)OC)(c3cc4c(cc3OC)N(C)C3[C@]45CCN4CC=C[C@](CC)(C45)[C@@H](OC(C)=O)[C@]3(O)C(=O)OC)C2)C1 (some centres not stated) | · | -176.4% | 3.7% | · | ·
CNC(=O)c1cc2c(s1)CCCCCC2 | -9.8% | -18.5%[0.074 µM] | ? | -12.7% | -16.5%
CC(=O)NS(=O)(=O)c1ccc2sc(C)nc2c1 | · | -16.3%[10 µM] | ? | · | 0.0%[9.22 µM]
O=C1CN(C(=O)COc2ccccc2F)c2ccccc2N1 | -19.7% | ? | 17.8µM* | 10.7% | -4.5%
CCOC(=O)C(C(=O)OCC)c1cc(Br)c2noc3c2c1C(=O)c1ccccc1-3 | ? | -87.2% | 10µM* | ? | ?
O=C(Cn1nnc(-c2ccccc2F)n1)Nc1ccc(S(=O)(=O)NC2CCCC2)cc1 | 7.08µM* | -17.8% | 0.3% | 12.0% | -28.8%
O=C1CCCc2c1cc(C(=O)Nc1ccc(Br)cn1)c(=O)n2-c1ccccc1 | 35.5µM* | -59.1% | ? | 4.9% | -7.7%
COCCn1c(C)cc(C(=O)CSc2nc3ccccc3c(=O)[nH]2)c1C | 15.8µM* | 19.0%[10 µM] | 6.5% | ? | -28.9%
O=C(OCn1nnc2ccccc2c1=O)c1ccc2ncsc2c1 | 25.1µM* | -45.0% | ? | ? | -1.4%
CCCNC(=O)Nc1ccc(C(F)(F)F)cc1 | · | 0.5%[10 µM] | 7.7% | -0.6%[46 µM] | -4.1%[9.22 µM]
CC(C)Cc1cc(C(=O)Nc2sc3c(c2C#N)CCCC3)no1 | 28.2µM* | -0.4% | 17.8µM* | ? | 16.2%
Cc1sc(/N=C/c2c(O)ccc3ccccc23)c(C#N)c1C | -11.8% | -6.8% | 2.1% | -3.5% | 10.9%
COc1cc(O)c(C(=O)c2ccccc2)cc1O | 4.47µM* | · | -12.3% | ? | ·
Cc1cc(-c2n[nH]c(=S)n2/N=C/c2c[nH]c3ccccc23)n[nH]1 | · | -12.0%[10 µM] | ? | · | -13.9%[9.22 µM]
CC(C)(C)C(=O)Oc1ccc(S(=O)(=O)Nc2ccccc2C(=O)NCC(=O)O)cc1 | · | 2.7% | · | · | 0.2%
Cc1ccccc1C(=O)OCc1cc(=O)n2c(C)csc2n1 | · | · | · | -16.6%[46 µM] | ·
COc1cc(OC)c2c(c1)C(=O)OC2 | -20.3% | 0.7%[10 µM] | -3.7% | 3.6% | 10.6%
COc1cc(/C=N/NS(=O)(=O)c2ccc(C)c([N+](=O)[O-])c2)ccc1O | · | 6.9% | 12.6µM* | -3.9%[46 µM] | 26.9%
Cc1nn(Cc2ccc(Cl)cc2Cl)c(C)c1NC(=O)CCl | -11.7% | -5.1%[10 µM] | 8.91µM* | ? | 3.55µM*
CCSCCOC(=O)C1=C(C)NC(=O)NC1c1ccc2c(c1)OCO2 (configuration not stated) | -14.3% | -38.7% | 14.1µM* | -6.2% | -18.1%
CCNC(=O)[C@@H]1CCCN1C(=O)[C@H](CCCN=C(N)N)NC(=O)[C@H](CC(C)C)NC(=O)[C@@H](Cc1c[nH]c2ccccc12)NC(=O)[C@H](Cc1ccc(O)cc1)NC(=O)[C@H](CO)NC(=O)[C@H](Cc1c[nH]c2ccccc12)NC(=O)[C@H](Cc1cnc[nH]1)NC(=O)[C@@H]1CCC(=O)N1 | · | -99.1% | · | · | 7.94µM*
